Reference: the supplement of paper PMC6992640
± gives the standard deviation of the averaged measurements.

Test system: HCI01 (cells of a triple-negative basal-like breast cancer xenograft)
Experiment: cell viability (% of vehicle); higher = less cytotoxic
Conditions: 10 µM; 72 h
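Note: PDX cells carrying CMV promoter-driven luciferase, viability read as total photon flux per second by IVIS imaging following D-luciferin, vehicle control 0.1% DMSO.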

Point of comparison: `CCC(C(C)O)n1ncn(-c2ccc(N3CCN(c4ccc(OCC5COC(Cn6cncn6)(c6ccc(F)cc6F)C5)cc4)CC3)cc2)c1=O` (centres undefined) [Posaconazole], cell viability 123 ± 2.6. Against it:
- COC(=O)C(c1ccccc1Cl)N1CCc2sccc2C1.O=S(=O)(O)O (centres undefined) [Clopidogrel] — lower, 102 ± 3
- CC(C)(C)C(=O)C(Oc1ccc(Cl)cc1)n1ccnc1 (centres undefined) [Climbazole] — within error, 152 ± 37
- CCCN(CCC)CCc1cccc2c1CC(=O)N2.Cl [Ropinirole HCl] — lower, 61.7 ± 39
- CCCC(=O)Nc1ccc(OCC(O)CNC(C)C)c(C(C)=O)c1.Cl (centres undefined) [Acebutolol HCl] — within error, 125 ± 5.8
- O=C(O)C=Cc1ccccc1 [Cinnamic acid] — within error, 98.7 ± 32
- Nc1nc(=O)c2nc(CNc3ccc(C(=O)NC(CCC(=O)O)C(=O)O)cc3)cnc2[nH]1 (centres undefined) [Folic acid] — within error, 103 ± 21
- OCC(O)CN1CCN(c2ccccc2)CC1 (centres undefined) [Dropropizine] — lower, 97.2 ± 14
- CN(C)CCC(c1ccccc1)c1ccccn1.O=C(O)C=CC(=O)O (centres undefined) [Pheniramine Maleate] — within error, 111 ± 10
- CC(C)(C)c1cc(NC(=O)Nc2ccc(-c3cn4c(n3)sc3cc(OCCN5CCOCC5)ccc34)cc2)no1 [Quizartinib (AC220)] — higher, 168 ± 27
- O=c1nc[nH]c2c1ncn2C1CCC(CO)O1 (centres undefined) [Didanosine] — lower, 105.3 ± 0.26
- CC1(C)SC2C(NC(=O)Cc3ccccc3)C(=O)N2C1C(=O)[O-].[Na+] (centres undefined) [Penicillin G Sodium] — within error, 170 ± 78
- CCCCC(=O)N(Cc1ccc(-c2ccccc2-c2nnn[nH]2)cc1)[C@H](C(=O)O)C(C)C.CCOC(=O)[C@H](C)C[C@@H](Cc1ccc(-c2ccccc2)cc1)NC(=O)CCC(=O)O — lower, 98.1 ± 17
- Clc1ccc(COC(Cn2ccnc2)c2ccc(Cl)cc2Cl)c(Cl)c1 (centres undefined) [Miconazole] — within error, 109 ± 41
- O=C(O)[C@H](O)[C@@H](O)C(=O)O.c1cnc2cc3c(cc2n1)C1CNC[C@@H]3C1 [Varenicline Tartrate] — higher, 169.5 ± 0.68
- CN(C)CCC(c1ccc(Cl)cc1)c1ccccn1.O=C(O)C=CC(=O)O (centres undefined) [Chlorpheniramine Maleate] — within error, 157 ± 40
- Nc1nc(CC(=O)Nc2ccc(CCNCC(O)c3ccccc3)cc2)cs1 (centres undefined) [Mirabegron (YM178)] — within error, 127 ± 6.3
- CCCS(=O)c1ccc2nc(NC(=O)OC)[nH]c2c1 (centres undefined) [Albendazole Oxide] — within error, 115 ± 11
- C=C1C(CO)C(O)CC1n1cnc2c(=O)nc(N)[nH]c21.O (centres undefined) [Entecavir Hydrate] — lower, 110 ± 5.2
- Cc1ccccc1C(OCCN(C)C)c1ccccc1.O=C(O)CC(O)(CC(=O)O)C(=O)O (centres undefined) [Orphenadrine Citrate] — within error, 145 ± 33
- CCC(C)C(=O)OC1CC(C)C=C2C=CC(C)C(CCC3CC(O)CC(=O)O3)C21 (centres undefined) [Lovastatin] — within error, 119 ± 27
- CN1CCC(=C2c3ccccc3CCc3sccc32)CC1.O=C(O)CC(O)C(=O)O [Pizotifen Malate] — within error, 100 ± 41
- COCCCOc1cc(CC(CC(N)C(O)CC(C(=O)NCC(C)(C)C(N)=O)C(C)C)C(C)C)ccc1OC.COCCCOc1cc(CC(CC(N)C(O)CC(C(=O)NCC(C)(C)C(N)=O)C(C)C)C(C)C)ccc1OC.O=C(O)C=CC(=O)O (centres undefined) [Aliskiren Hemifumarate] — within error, 117 ± 11
- CC(C)C(N)C(=O)OCCOCn1cnc2c(=O)nc(N)[nH]c21.Cl (centres undefined) [Valaciclovir HCl] — lower, 71.5 ± 40
- CC1CCOC2Cn3cc(C(=O)NCc4ccc(F)cc4F)c(=O)c(O)c3C(=O)N12 (centres undefined) — within error, 133 ± 25
- CC(S)C(=O)NCC(=O)O (centres undefined) [Tiopronin (Thiola)] — lower, 104 ± 4.1
- CCCCC(=O)OC1CCC2C3CCc4cc(O)ccc4C3CCC12C (centres undefined) [Estradiol valerate] — within error, 157 ± 47
- NC1CCCCC1N.O=C([O-])C(=O)[O-].[Pt+2] (centres undefined) [Oxaliplatin] — lower, 97.5 ± 3.3
- COc1cc(Nc2ncc3c(n2)-c2ccc(Cl)cc2C(c2c(F)cccc2OC)=NC3)ccc1C(=O)O [MLN8237 (Alisertib)] — lower, 80 ± 15
- C[N+](C)(CCOc1ccccc1)Cc1ccccc1.O=C(O)c1cc2ccccc2cc1[O-] [Bephenium Hydroxynaphthoate] — within error, 121 ± 9.4
- NC(=O)C1CCCc2c1[nH]c1ccc(Cl)cc21 (centres undefined) — higher, 145 ± 13
- Nc1cc(C(Cl)=C(Cl)Cl)c(S(N)(=O)=O)cc1S(N)(=O)=O [Clorsulon] — within error, 107 ± 17
- Nc1nc(=O)c2ncn(COC(CO)CO)c2[nH]1 [Ganciclovir] — lower, 63.1 ± 33
- CNNCc1ccc(C(=O)NC(C)C)cc1.Cl [Procarbazine HCl] — lower, 93.5 ± 4.4
- CC(=O)N1CCN(c2ccc(OCC3COC(Cn4ccnc4)(c4ccc(Cl)cc4Cl)O3)cc2)CC1 (centres undefined) [Ketoconazole] — higher, 188 ± 14
- COC(=O)C1=C(C)NC(C)=C(C(=O)OC(C)C)C1c1cccc2nonc12 (centres undefined) [Isradipine (Dynacirc)] — within error, 111 ± 18
- Br.CN1CCCC1Cc1c[nH]c2ccc(CCS(=O)(=O)c3ccccc3)cc12 (centres undefined) [Eletriptan HBr] — lower, 91.4 ± 17
- CCN(CC)CCOC(=O)C(c1ccccc1)c1ccccc1.Cl [Adiphenine HCl] — lower, 93.1 ± 17
- CCCN1CCCCC1C(=O)Nc1c(C)cccc1C.Cl.O (centres undefined) [Ropivacaine hydrochloride monohydrate] — lower, 86.9 ± 16
